Measured values reported in PubChem BioAssay (NCI).
This is part of a sample that, as a whole, favours compounds with a hit. Of some 83,000 tested, about 20% had one in any assay.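 Single-concentration screen, 48 h exposure, 96-well plates. Endpoint: percent growth. Below 10 = active.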 Unmarked numbers belong to inactive results. Calls of active or inactive are those of the source.

What was measured:
Experiment in all cases: NCI-60 one-dose screen, 48 h (100 = growth as untreated, 0 = no growth, -100 = all killed)
Settings in all cases: 10 µM unless noted
SR leukemia = system: SR leukemia
OVCAR-8 ovarian = system: OVCAR-8 ovarian
OVCAR-5 ovarian = system: OVCAR-5 ovarian
OVCAR-4 ovarian = system: OVCAR-4 ovarian
SK-OV-3 ovarian = system: SK-OV-3 ovarian
IGROV1 ovarian = system: IGROV1 ovarian
OVCAR-3 ovarian = system: OVCAR-3 ovarian
HS 578T breast = system: HS 578T breast
NCI/ADR-RES ovarian = system: NCI/ADR-RES ovarian

In the case of `CCOC(=O)Nc1ccc(-c2nc(-c3cccc(OC)c3)c(-c3ccnc(Br)c3)[nH]2)cc1`, the growth (SR leukemia) is reported as 9.48% (active), the growth (OVCAR-8 ovarian) is reported as 29.4% and the growth (OVCAR-5 ovarian) is reported as 66.9%. For the same compound, the growth (OVCAR-4 ovarian) was 33.6%, the growth (SK-OV-3 ovarian) was 67.3% and the growth (IGROV1 ovarian) was 45.2%. For the same compound, the growth (OVCAR-3 ovarian) was 33.3%, the growth (HS 578T breast) was -5.11% (active) and the growth (NCI/ADR-RES ovarian) was 27.6%.

`CCc1cccc2c3c(sc12)C(c1ccc(F)cc1)C(C#N)=C(N)O3` (stereo not given) was tested, and the growth (SR leukemia) was 27.3%, the growth (OVCAR-8 ovarian) was 32.9% and the growth (OVCAR-5 ovarian) was 32.6%. For the same compound, the growth (OVCAR-4 ovarian) was 60.4%, the growth (SK-OV-3 ovarian) was 78.5% and the growth (IGROV1 ovarian) was 31.1%. The growth (OVCAR-3 ovarian) was 10.9%, the growth (HS 578T breast) was 26.7% and the growth (NCI/ADR-RES ovarian) was 14%.

`CCCC1CCC(O)(C(C)(O)C(=O)NC2C(=O)N3NCCCC3C(=O)N(O)C(C)C(=O)N3NCCCC3C(=O)N3NCC(O)CC3C(=O)NC(C)C(=O)OC2C(C)C)OC1CC` (stereo not given) was tested, and the growth (SR leukemia) was -87.6% (active), the growth (OVCAR-8 ovarian) was -71.8% (active) and the growth (OVCAR-5 ovarian) was -98.4% (active). The growth (OVCAR-4 ovarian) was -81% (active), the growth (SK-OV-3 ovarian) was -96.3% (active) and the growth (IGROV1 ovarian) was -40% (active). The growth (OVCAR-3 ovarian) was -89.9% (active), the growth (HS 578T breast) was -78.1% (active) and the growth (NCI/ADR-RES ovarian) was -76.7% (active).

In the case of `O=C(Cc1ccc2c(c1)OCCO2)Nc1nc2ccc(F)cc2s1`, the growth (SR leukemia) is reported as 103%, the growth (OVCAR-8 ovarian) is reported as 94.7% and the growth (OVCAR-5 ovarian) is reported as 90.3%. It also gave a growth (OVCAR-4 ovarian) of 96.4%, a growth (SK-OV-3 ovarian) of 105% and a growth (IGROV1 ovarian) of 48.3%. The growth (OVCAR-3 ovarian) was 104%, the growth (HS 578T breast) was 106% and the growth (NCI/ADR-RES ovarian) was 99%.

In the case of `O=C(Nc1ccc(F)cc1F)c1cc(F)ccc1O`, the growth (SR leukemia) is reported as 4.78% (active), the growth (OVCAR-8 ovarian) is reported as 14.9% and the growth (OVCAR-5 ovarian) is reported as 23.3%. For the same compound, the growth (OVCAR-4 ovarian) was 21%, the growth (SK-OV-3 ovarian) was 4.34% (active) and the growth (IGROV1 ovarian) was 21.4%. The growth (OVCAR-3 ovarian) was 1.72% (active), the growth (HS 578T breast) was 12% and the growth (NCI/ADR-RES ovarian) was 6.3% (active).

In the case of `COc1cccc(-c2nc(-c3ccc(NC(=O)c4ccccc4)cc3)[nH]c2-c2ccnc(Br)c2)c1`, the growth (SR leukemia) is reported as -2.71% (active), the growth (OVCAR-8 ovarian) is reported as 34% and the growth (OVCAR-5 ovarian) is reported as 47.9%. For the same compound, the growth (OVCAR-4 ovarian) was 38.4%, the growth (SK-OV-3 ovarian) was 6.72% (active) and the growth (IGROV1 ovarian) was 55.1%. The growth (OVCAR-3 ovarian) was 40%, the growth (HS 578T breast) was -25.8% (active) and the growth (NCI/ADR-RES ovarian) was 35.5%.

In the case of `CCCCn1c(=O)c(-c2cc(-c3ccc(Cl)cc3)nc(-c3ccc(Cl)cc3)c2)cc2cc(Cl)ccc21`, the growth (SR leukemia) is reported as 106%, the growth (OVCAR-8 ovarian) is reported as 101% and the growth (OVCAR-5 ovarian) is reported as 98.4%. For the same compound, the growth (OVCAR-4 ovarian) was 105%, the growth (SK-OV-3 ovarian) was 102% and the growth (IGROV1 ovarian) was 103%. For the same compound, the growth (OVCAR-3 ovarian) was 117%, the growth (HS 578T breast) was 108% and the growth (NCI/ADR-RES ovarian) was 109%.

Compound `CCC(=O)Nc1ccc(-c2nc(-c3cccc(OC)c3)c(-c3ccnc(Br)c3)[nH]2)cc1` has a growth (SR leukemia) of 25.3%, a growth (OVCAR-8 ovarian) of 58.2% and a growth (OVCAR-5 ovarian) of 87%. It also gave a growth (OVCAR-4 ovarian) of 46.8%, a growth (SK-OV-3 ovarian) of 101% and a growth (IGROV1 ovarian) of 81%. For the same compound, the growth (OVCAR-3 ovarian) was 65.4%, the growth (HS 578T breast) was 39.2% and the growth (NCI/ADR-RES ovarian) was 67.9%.

With `CNCCCNc1nc2ccccc2c2c(=O)c3cc(F)ccc3sc12` the growth (SR leukemia) was -35.9% (active), the growth (OVCAR-8 ovarian) was 28% and the growth (OVCAR-5 ovarian) was 66.3%. For the same compound, the growth (OVCAR-4 ovarian) was 19.9%, the growth (SK-OV-3 ovarian) was 75.4% and the growth (IGROV1 ovarian) was 41.4%. For the same compound, the growth (OVCAR-3 ovarian) was -1% (active), the growth (HS 578T breast) was 37.8% and the growth (NCI/ADR-RES ovarian) was 21.4%.

For `NC(=O)C1(Nc2ccc(Br)cc2)CCCC1`, the growth (SR leukemia) was 84.3%, the growth (OVCAR-8 ovarian) was 102% and the growth (OVCAR-5 ovarian) was 96.7%. For the same compound, the growth (OVCAR-4 ovarian) was 115%, the growth (SK-OV-3 ovarian) was 103% and the growth (IGROV1 ovarian) was 108%. It also gave a growth (OVCAR-3 ovarian) of 113%, a growth (HS 578T breast) of 111% and a growth (NCI/ADR-RES ovarian) of 111%.

For `COc1ccc(NC2=C(Br)C(=O)C(C)=C(C)C2=O)cc1`, the growth (SR leukemia) was 2.06% (active), the growth (OVCAR-8 ovarian) was -29.7% (active) and the growth (OVCAR-5 ovarian) was 102%. For the same compound, the growth (OVCAR-4 ovarian) was -99.6% (active), the growth (SK-OV-3 ovarian) was 69.4% and the growth (IGROV1 ovarian) was 41.3%. For the same compound, the growth (OVCAR-3 ovarian) was 60.3%, the growth (HS 578T breast) was 96.9% and the growth (NCI/ADR-RES ovarian) was 80.6%.

`COc1cccc(-c2nc(-c3ccc(NC(=O)OC(C)C)cc3)[nH]c2-c2ccnc(Br)c2)c1` was tested, and the growth (SR leukemia) was -2.3% (active), the growth (OVCAR-8 ovarian) was 27.3% and the growth (OVCAR-5 ovarian) was 53.7%. The growth (OVCAR-4 ovarian) was 32.9%, the growth (SK-OV-3 ovarian) was 33.3% and the growth (IGROV1 ovarian) was 35.5%. The growth (OVCAR-3 ovarian) was 26.2%, the growth (HS 578T breast) was -17.2% (active) and the growth (NCI/ADR-RES ovarian) was 27.7%.

`COc1ccc(CNC(=O)[C@H](O)[C@@H](N)Cc2ccccc2)cc1` showed a growth (SR leukemia) of 93.4%, a growth (OVCAR-8 ovarian) of 108% and a growth (OVCAR-5 ovarian) of 98%. For the same compound, the growth (OVCAR-4 ovarian) was 104%, the growth (SK-OV-3 ovarian) was 110% and the growth (IGROV1 ovarian) was 109%. For the same compound, the growth (OVCAR-3 ovarian) was 119%, the growth (HS 578T breast) was 102% and the growth (NCI/ADR-RES ovarian) was 109%.

In the case of `COc1ccc2[nH]c(-c3ccccc3)c(/C=C(\C#N)S(=O)(=O)c3ccccc3)c2c1`, the growth (SR leukemia) is reported as 2.79% (active), the growth (OVCAR-8 ovarian) is reported as 60.7% and the growth (OVCAR-5 ovarian) is reported as 101%. For the same compound, the growth (OVCAR-4 ovarian) was 12.5%, the growth (SK-OV-3 ovarian) was 73.3% and the growth (IGROV1 ovarian) was 67%. For the same compound, the growth (OVCAR-3 ovarian) was 45.1%, the growth (HS 578T breast) was 67.3% and the growth (NCI/ADR-RES ovarian) was 30.5%.

`Cc1cccc2c(=O)c3c(sc12)c(NCc1ccccc1)nc1ccccc13` was tested, and the growth (SR leukemia) was 74.4%, the growth (OVCAR-8 ovarian) was 100% and the growth (OVCAR-5 ovarian) was 75.6%. It also gave a growth (OVCAR-4 ovarian) of 87.6%, a growth (SK-OV-3 ovarian) of 88.7% and a growth (IGROV1 ovarian) of 74.3%. For the same compound, the growth (OVCAR-3 ovarian) was 106%, the growth (HS 578T breast) was 98.7% and the growth (NCI/ADR-RES ovarian) was 97.2%.
